Assay results: PubChem BioAssay (EPA / NIEHS)
Inconclusive results are not listed. Active and inactive are the calls of the source. The calls were made as follows, unless noted: active = hit-call score of the fitted dose curve at least 0.9, where 1 is the maximum; inactive = score below 0.9.

What was measured:
[1] = ATG_TCF_b_cat_CIS: Attagene CIS-FACTORIAL HepG2 Assay for human T-Cell-Factor with beta-catenin (TCF/b-cat) (AID 2282965); settings: HepG2 TCF/beta-catenin cis-reporter transcription, actives raise or lower the signal
Outline: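 Endogenous TCF/LEF activity read as reporter transcript level via RT-PCR and capillary electrophoresis fluorescence in transfected HepG2, 24 h exposure; gain or loss of signal fitted against DMSO controls.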

[2] = ATG_TAL_CIS: Attagene CIS-FACTORIAL HepG2 Assay for human TAL Basal Promoter (AID 2282966); settings: HepG2 Attagene cis-factorial TAL promoter reporter; actives raise or lower the signal;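 also: background control endpoint measuring basal TAL promoter reporter mRNA not a specific factor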
Outline: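 HepG2, transient MRTU transfection, 24 h compound exposure; RNA → oligo(dT) RT → PCR → 6-FAM primer extension → HpaI digest → CE fluorescence. Bidirectional curve fit vs DMSO. Background-control readout.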

[3] = ATG_TGFb_CIS: Attagene CIS-FACTORIAL HepG2 Assay for human Transforming Growth Factor (TGF) (AID 2282967); settings: HepG2 Attagene CIS TGFb reporter, mRNA transcription; actives raise or lower the signal
Outline: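 After a 24-hour incubation with compound, transfected HepG2 cells were lysed for RNA; reporter cDNA was amplified, fluorescently end-labeled and separated by CE. DMSO served as baseline for bidirectional fits.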

[4] = ATG_VDRE_CIS: Attagene CIS-FACTORIAL HepG2 Assay for human Vitamin D Receptor Element (VDRE) (AID 2282968); settings: HepG2 VDRE cis-reporter transcription, actives raise or lower the signal
Outline: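 Readout is VDRE-driven reporter mRNA reflecting endogenous factor activity in human HepG2 cells, sampled 24 h post-dose. Quantification used labelled RT-PCR products separated by capillary electrophoresis; bidirectional analysis relative to DMSO.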

[5] = target: Estrogen receptor (Homo sapiens) (UniProt P03372); test: ATG_ERa_TRANS: Attagene TRANS-FACTORIAL HepG2 Assay for human Estrogen Receptor alpha (ERa) (AID 2282970; active = hit-call score of the fitted dose curve at least 0.9, where 1 is the maximum); settings: HepG2 Attagene TRANS ERa GAL4 reporter, mRNA
Outline: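 Reporter mRNA induction after 24 hours, detected by fluorescent RT-PCR and capillary electrophoresis, gives the read-out. Cells are HepG2 transiently transfected with GAL4-UAS reporter transcription units responding to chimeric NR-Gal4. Activity is taken as gain of signal over DMSO baseline.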

[6] = target: X-box-binding protein 1 (Homo sapiens) (UniProt P17861); test: ATG_Xbp1_CIS: Attagene CIS-FACTORIAL HepG2 Assay for human X-box Binding Protein 1 (XBP1) (AID 2282972); settings: HepG2 XBP1 cis-element reporter, Attagene multiplex; actives raise or lower the signal
Outline: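 Changes in reporter transcript abundance, read by RT-PCR and capillary electrophoresis, reflect endogenous transcription factor activity. Transfected HepG2 cells received compound for 24 hours; DMSO defined baseline for bidirectional analysis.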

[7] = ATG_M_19_TRANS: Attagene TRANS-FACTORIAL HepG2 Assay for M19 Transcription Factor (Internal Marker) (AID 2282974; active = hit-call score of the fitted dose curve at least 0.9, where 1 is the maximum); settings: HepG2 Attagene TRANS-FACTORIAL M19 internal marker reporter
Outline: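 Fluorescence of 6-FAM-labelled reporter cDNA fragments, separated by capillary electrophoresis, served as the readout. These derived from HepG2 cells carrying transfected GAL4-UAS reporter units after 24 h dosing, with DMSO as negative control.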

[8] = target: Bile acid receptor (Homo sapiens) (UniProt Q96RI1); test: ATG_FXR_TRANS: Attagene TRANS-FACTORIAL HepG2 Assay for Farnesoid X Receptor (FXR) (AID 2282979; active = hit-call score of the fitted dose curve at least 0.9, where 1 is the maximum;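 also: hits raise reporter mRNA above DMSO so AC50 marks FXR activation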); settings: HepG2 Attagene TRANS FXR-GAL4 reporter transcription
Outline: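 Read-out: fluorescent reporter transcripts quantified by capillary electrophoresis after RT-PCR of total RNA. Source cells were HepG2 transiently carrying chimeric NR-GAL4 plus GAL4-UAS reporter units, dosed 24 h. Activity fitted upward relative to DMSO baseline.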

[9] = target: Oxysterols receptor LXR-alpha (Homo sapiens) (UniProt Q13133); test: ATG_LXRa_TRANS: Attagene TRANS-FACTORIAL HepG2 Assay for human Liver X Receptor alpha (LXRa) (AID 2282980; active = hit-call score of the fitted dose curve at least 0.9, where 1 is the maximum); settings: HepG2 Attagene TRANS reporter, LXRa transactivation
Outline: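 Read-out: reporter transcript levels by RT-PCR plus capillary electrophoresis, fluorescence intensity. Transiently transfected HepG2, exogenous NR-GAL4 chimera, GAL4-UAS reporters; 24 h compound exposure. Activity = increase over DMSO negative control.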

[10] = target: Oxysterols receptor LXR-beta (Homo sapiens) (UniProt P55055); test: ATG_LXRb_TRANS: Attagene TRANS-FACTORIAL HepG2 Assay for human Liver X Receptor beta (LXRb) (AID 2282981; active = hit-call score of the fitted dose curve at least 0.9, where 1 is the maximum); settings: HepG2 Attagene TRANS GAL4-LXRb reporter, mRNA
Outline: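 After 24 h chemical treatment of transfected HepG2 cells carrying exogenous NR-Gal4 chimeras, reporter mRNA was quantified by fluorescent RT-PCR and capillary electrophoresis; activity taken as increase over DMSO controls.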

[11] = target: Hepatocyte nuclear factor 4-alpha (Homo sapiens) (UniProt P41235); test: ATG_HNF4a_TRANS: Attagene TRANS-FACTORIAL HepG2 Assay for human Hepatocyte Nuclear Factor 4 alpha (HNF4a) (AID 2282982; active = hit-call score of the fitted dose curve at least 0.9, where 1 is the maximum); settings: HepG2 HNF4a transactivation reporter, mRNA readout
Outline: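 Activity of an exogenous HNF4a–Gal4 fusion scored as induced GAL4-UAS reporter transcripts after 24 h chemical exposure of transfected human HepG2 cells. Read-out via RT-PCR with 6-FAM labelling and capillary electrophoresis; rise over DMSO baseline.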

[12] = target: Transcriptional activator Myb (Homo sapiens) (UniProt P10242); test: ATG_Myb_CIS: Attagene CIS-FACTORIAL HepG2 Assay for human Myeloblastosis (Myb) Proto-Oncogene Transcription Factor (AID 2282986); settings: HepG2 Attagene CIS-FACTORIAL Myb reporter transcription; actives raise or lower the signal
Outline: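 Reporter transcript levels, quantified by fluorescent RT-PCR and capillary electrophoresis, serve as the read-out. Transfected HepG2 cells carrying cis-promoter reporter units are dosed for 24 hours, and curves are fitted bidirectionally against DMSO controls.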

[13] = ATG_GAL4_TRANS: Attagene TRANS-FACTORIAL HepG2 Assay for GAL4 (Internal Marker) (AID 2282976; active = hit-call score of the fitted dose curve at least 0.9, where 1 is the maximum); settings: HepG2 Attagene TRANS GAL4 internal marker reporter
Outline: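 RT-PCR/capillary electrophoresis readout of reporter mRNA. HepG2, transient MRTU transfection (GAL4-UAS reporters), 24 h compound exposure. Background-control endpoint, positive direction vs DMSO baseline.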

[14] = target: Nuclear receptor subfamily 4 group A member 2 (Homo sapiens) (UniProt P43354); test: ATG_NURR1_TRANS: Attagene TRANS-FACTORIAL HepG2 Assay for human Nuclear Receptor Related Protein 1 (NURR1) (AID 2282985; active = hit-call score of the fitted dose curve at least 0.9, where 1 is the maximum); settings: HepG2 Attagene TRANS reporter, mRNA readout
Outline: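 Reporter transcript induction, measured by RT-PCR with fluorescent labelling, HpaI digestion and capillary electrophoresis, after 24 hr dosing of human HepG2 cells transiently expressing an exogenous NR-Gal4 fusion with GAL4-UAS-driven reporters; DMSO as baseline.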

[15] = target: Steroid hormone receptor ERR1 (Homo sapiens) (UniProt P11474); test: ATG_ERRa_TRANS: Attagene TRANS-FACTORIAL HepG2 Assay for human Estrogen-Related Receptor alpha (ERRa) (AID 2282971; active = hit-call score of the fitted dose curve at least 0.9, where 1 is the maximum); settings: HepG2 Attagene TRANS reporter, ERRa transactivation
Outline: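 Transfected HepG2, 24 h dosing, ERRa-Gal4 chimera driving GAL4-UAS reporter. Readout: reporter mRNA via RT-PCR plus capillary electrophoresis (fluorescence). Positive direction vs DMSO control.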

[16] = target: Estrogen-related receptor gamma (Homo sapiens) (UniProt P62508); test: ATG_ERRg_TRANS: Attagene TRANS-FACTORIAL HepG2 Assay for human Estrogen-Related Receptor gamma (ERRg) (AID 2282977; active = hit-call score of the fitted dose curve at least 0.9, where 1 is the maximum;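 also: hits increase reporter signal over DMSO so potencies reflect activators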); settings: HepG2 Attagene TRANS reporter, ERRg transactivation
Outline: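 Exogenous NR-Gal4 chimera activity measured as reporter transcript induction after 24 h in transiently transfected HepG2 cells. RNA reverse-transcribed, PCR-amplified, 6-FAM-labelled and resolved by capillary electrophoresis; increase over DMSO baseline.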

[17] = ATG_M_06_TRANS: Attagene TRANS-FACTORIAL HepG2 Assay for M06 Transcription Factor (Internal Marker) (AID 2282983; active = hit-call score of the fitted dose curve at least 0.9, where 1 is the maximum); settings: HepG2 Attagene TRANS M06 internal marker reporter
Outline: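 Read-out: fluorescent reporter cDNA fragments resolved by capillary electrophoresis after RT-PCR and HpaI cut. Source cells were HepG2 carrying transfected multi-reporter GAL4 constructs, dosed 24 h. Increase over DMSO control analysed.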

[18] = ATG_M_32_TRANS: Attagene TRANS-FACTORIAL HepG2 Assay for M32 Transcription Factor (Internal Marker) (AID 2282984; active = hit-call score of the fitted dose curve at least 0.9, where 1 is the maximum); settings: HepG2 Attagene TRANS M32 internal marker reporter
Outline: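 Internal background reporter in transfected HepG2: after 24 h chemical exposure, RNA reverse-transcribed, reporter cDNA amplified, fluorescently labelled and HpaI-cut, then sized by capillary electrophoresis. Gain of signal fitted against DMSO control.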

[19] = target: Glucocorticoid receptor (Homo sapiens) (UniProt P04150); test: ATG_GR_TRANS: Attagene TRANS-FACTORIAL HepG2 Assay for human Glucocorticoid Receptor (GR) (AID 2282978; active = hit-call score of the fitted dose curve at least 0.9, where 1 is the maximum;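 also: activators score as hits since higher reporter transcript over DMSO is fitted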); settings: HepG2 Attagene TRANS GR reporter, mRNA transcription
Outline: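 Fluorescent capillary-electrophoresis quantitation of reporter mRNA is the readout, taken 24 h after dosing human HepG2 cells carrying transiently transfected GAL4-UAS reporter units activated by chimeric NR-GAL4 fusions; activity scored as induction over DMSO.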

Measured: AC50

Sequence of Oxysterols receptor LXR-alpha (Homo sapiens) (Q13133 whole entry, looked up, the tested form may be a part): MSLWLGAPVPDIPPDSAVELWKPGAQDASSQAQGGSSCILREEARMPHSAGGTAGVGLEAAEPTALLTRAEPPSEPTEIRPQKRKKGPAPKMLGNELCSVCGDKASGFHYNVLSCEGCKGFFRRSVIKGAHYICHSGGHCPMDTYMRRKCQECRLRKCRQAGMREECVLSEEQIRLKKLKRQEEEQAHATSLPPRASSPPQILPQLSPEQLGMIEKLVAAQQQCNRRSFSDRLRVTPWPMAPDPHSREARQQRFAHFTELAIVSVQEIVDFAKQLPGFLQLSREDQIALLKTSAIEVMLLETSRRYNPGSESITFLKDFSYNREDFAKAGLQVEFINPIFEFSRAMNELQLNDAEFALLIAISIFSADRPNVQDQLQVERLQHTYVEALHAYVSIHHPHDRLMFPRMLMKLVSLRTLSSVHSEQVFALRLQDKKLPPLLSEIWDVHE
Sequence of Estrogen receptor (Homo sapiens) (P03372 whole entry, looked up, the tested form may be a part): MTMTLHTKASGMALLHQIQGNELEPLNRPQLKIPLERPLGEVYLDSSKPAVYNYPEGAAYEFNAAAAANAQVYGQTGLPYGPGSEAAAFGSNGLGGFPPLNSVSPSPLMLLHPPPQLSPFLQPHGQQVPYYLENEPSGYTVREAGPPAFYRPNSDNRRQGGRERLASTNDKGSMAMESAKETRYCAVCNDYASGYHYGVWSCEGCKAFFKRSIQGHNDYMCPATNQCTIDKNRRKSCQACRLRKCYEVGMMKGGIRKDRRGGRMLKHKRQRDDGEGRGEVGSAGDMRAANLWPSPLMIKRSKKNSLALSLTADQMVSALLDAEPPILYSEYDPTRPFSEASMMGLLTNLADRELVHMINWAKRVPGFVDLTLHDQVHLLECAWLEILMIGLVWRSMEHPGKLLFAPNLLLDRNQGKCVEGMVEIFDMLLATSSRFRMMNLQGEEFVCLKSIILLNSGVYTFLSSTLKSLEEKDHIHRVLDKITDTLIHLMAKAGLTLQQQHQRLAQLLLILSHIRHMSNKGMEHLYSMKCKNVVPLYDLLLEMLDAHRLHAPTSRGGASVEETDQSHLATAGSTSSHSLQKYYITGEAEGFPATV
Sequence of Transcriptional activator Myb (Homo sapiens) (P10242 whole entry, looked up): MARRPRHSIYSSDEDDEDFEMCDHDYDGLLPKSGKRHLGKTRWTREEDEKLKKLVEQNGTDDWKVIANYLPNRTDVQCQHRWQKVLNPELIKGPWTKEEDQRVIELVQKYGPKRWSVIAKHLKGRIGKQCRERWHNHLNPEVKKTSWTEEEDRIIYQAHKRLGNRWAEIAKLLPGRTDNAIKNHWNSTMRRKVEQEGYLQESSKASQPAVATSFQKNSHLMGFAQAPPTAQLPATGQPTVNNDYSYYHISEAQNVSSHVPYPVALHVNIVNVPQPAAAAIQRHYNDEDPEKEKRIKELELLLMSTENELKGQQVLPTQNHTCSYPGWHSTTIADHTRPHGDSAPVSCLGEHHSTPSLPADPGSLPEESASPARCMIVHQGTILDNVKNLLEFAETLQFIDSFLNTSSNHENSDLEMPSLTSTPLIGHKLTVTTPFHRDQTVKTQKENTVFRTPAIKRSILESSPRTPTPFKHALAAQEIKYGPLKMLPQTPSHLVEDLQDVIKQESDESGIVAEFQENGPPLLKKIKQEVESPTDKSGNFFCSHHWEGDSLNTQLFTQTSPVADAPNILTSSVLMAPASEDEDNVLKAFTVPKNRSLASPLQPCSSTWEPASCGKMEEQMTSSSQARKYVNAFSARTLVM
Sequence of Oxysterols receptor LXR-beta (Homo sapiens) (P55055 whole entry, looked up, the tested form may be a part): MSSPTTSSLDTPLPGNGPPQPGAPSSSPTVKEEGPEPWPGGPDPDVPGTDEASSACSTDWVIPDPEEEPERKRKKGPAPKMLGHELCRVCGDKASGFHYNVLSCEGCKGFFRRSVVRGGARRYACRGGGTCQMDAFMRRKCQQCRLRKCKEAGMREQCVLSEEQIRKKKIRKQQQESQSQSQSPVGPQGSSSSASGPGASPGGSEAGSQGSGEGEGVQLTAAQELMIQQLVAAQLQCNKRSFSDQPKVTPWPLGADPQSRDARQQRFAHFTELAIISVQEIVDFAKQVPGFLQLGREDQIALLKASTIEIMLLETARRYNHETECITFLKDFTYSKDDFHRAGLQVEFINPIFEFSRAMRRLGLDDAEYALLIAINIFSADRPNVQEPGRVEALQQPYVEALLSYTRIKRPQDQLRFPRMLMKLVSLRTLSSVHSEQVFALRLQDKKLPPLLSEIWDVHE
Sequence of X-box-binding protein 1 (Homo sapiens) (P17861 whole entry, looked up): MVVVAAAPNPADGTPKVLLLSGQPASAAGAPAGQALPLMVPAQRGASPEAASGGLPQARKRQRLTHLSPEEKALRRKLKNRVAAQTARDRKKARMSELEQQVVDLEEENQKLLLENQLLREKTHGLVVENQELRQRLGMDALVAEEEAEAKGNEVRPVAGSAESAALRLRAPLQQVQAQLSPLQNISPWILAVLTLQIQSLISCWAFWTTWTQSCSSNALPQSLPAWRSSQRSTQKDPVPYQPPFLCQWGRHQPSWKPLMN
Sequence of Hepatocyte nuclear factor 4-alpha (Homo sapiens) (P41235 whole entry, looked up, the tested form may be a part): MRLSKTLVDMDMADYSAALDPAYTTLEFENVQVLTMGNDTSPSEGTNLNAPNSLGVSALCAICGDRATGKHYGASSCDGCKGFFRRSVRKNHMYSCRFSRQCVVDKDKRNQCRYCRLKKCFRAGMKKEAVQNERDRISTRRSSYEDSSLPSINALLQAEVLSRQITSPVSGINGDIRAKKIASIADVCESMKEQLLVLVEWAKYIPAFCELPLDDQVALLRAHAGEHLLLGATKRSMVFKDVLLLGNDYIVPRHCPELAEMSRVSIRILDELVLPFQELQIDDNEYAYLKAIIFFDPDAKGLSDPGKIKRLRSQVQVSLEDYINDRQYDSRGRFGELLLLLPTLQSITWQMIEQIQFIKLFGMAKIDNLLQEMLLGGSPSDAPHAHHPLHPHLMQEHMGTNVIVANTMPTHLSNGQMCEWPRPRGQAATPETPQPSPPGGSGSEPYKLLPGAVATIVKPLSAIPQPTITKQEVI
Sequence of Nuclear receptor subfamily 4 group A member 2 (Homo sapiens) (P43354 whole entry, looked up, the tested form may be a part): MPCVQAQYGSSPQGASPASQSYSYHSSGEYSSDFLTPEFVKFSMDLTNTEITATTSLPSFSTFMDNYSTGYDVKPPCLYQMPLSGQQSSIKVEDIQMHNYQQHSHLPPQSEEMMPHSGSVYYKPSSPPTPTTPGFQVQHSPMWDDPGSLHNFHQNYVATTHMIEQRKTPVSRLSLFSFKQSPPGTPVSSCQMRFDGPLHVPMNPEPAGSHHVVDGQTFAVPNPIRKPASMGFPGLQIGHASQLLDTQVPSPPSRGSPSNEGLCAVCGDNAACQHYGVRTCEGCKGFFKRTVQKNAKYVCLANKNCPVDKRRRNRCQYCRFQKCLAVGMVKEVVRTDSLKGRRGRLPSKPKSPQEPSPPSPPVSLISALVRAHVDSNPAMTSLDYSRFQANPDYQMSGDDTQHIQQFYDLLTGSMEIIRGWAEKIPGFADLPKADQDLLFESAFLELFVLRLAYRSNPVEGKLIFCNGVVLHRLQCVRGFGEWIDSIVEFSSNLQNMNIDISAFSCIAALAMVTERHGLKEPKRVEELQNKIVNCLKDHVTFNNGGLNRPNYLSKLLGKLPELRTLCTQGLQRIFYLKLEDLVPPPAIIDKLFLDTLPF
Sequence of Estrogen-related receptor gamma (Homo sapiens) (P62508 whole entry, looked up, the tested form may be a part): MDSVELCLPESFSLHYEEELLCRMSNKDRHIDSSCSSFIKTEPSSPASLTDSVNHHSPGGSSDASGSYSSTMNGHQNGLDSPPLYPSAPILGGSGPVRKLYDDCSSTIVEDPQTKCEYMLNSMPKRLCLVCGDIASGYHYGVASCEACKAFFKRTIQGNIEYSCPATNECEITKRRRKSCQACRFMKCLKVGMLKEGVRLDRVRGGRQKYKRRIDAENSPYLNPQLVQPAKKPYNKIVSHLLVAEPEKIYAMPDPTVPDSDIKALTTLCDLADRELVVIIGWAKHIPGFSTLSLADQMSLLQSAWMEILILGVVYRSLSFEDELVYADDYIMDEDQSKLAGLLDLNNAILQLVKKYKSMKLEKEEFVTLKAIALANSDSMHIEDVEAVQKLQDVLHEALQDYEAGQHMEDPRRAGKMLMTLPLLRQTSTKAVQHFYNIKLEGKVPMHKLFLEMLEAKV
Sequence of Steroid hormone receptor ERR1 (Homo sapiens) (P11474 whole entry, looked up, the tested form may be a part): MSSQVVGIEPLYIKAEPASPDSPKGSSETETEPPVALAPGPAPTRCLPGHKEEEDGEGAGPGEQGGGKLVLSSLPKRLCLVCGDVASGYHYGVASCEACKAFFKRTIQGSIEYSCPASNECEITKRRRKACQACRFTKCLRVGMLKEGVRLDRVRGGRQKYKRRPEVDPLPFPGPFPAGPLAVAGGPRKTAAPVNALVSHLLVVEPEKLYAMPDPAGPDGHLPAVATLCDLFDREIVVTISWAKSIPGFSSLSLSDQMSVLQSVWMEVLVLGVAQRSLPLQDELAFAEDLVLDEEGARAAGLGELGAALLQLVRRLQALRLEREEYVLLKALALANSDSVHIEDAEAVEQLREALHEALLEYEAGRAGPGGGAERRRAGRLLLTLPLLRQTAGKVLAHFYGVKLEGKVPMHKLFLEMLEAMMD
Sequence of Bile acid receptor (Homo sapiens) (Q96RI1 whole entry, looked up, the tested form may be a part): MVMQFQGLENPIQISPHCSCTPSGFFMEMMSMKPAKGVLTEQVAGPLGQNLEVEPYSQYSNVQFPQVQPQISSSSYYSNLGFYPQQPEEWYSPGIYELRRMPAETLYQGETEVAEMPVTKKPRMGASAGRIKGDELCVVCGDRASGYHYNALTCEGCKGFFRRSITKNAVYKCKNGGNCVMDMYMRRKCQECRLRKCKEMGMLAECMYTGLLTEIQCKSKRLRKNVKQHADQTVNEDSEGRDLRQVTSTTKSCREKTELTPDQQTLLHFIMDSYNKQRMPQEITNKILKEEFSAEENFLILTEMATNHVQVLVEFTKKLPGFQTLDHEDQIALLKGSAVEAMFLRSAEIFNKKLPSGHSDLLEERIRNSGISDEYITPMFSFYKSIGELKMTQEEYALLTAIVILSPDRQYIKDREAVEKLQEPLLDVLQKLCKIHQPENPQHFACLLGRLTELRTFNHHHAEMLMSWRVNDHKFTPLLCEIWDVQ

[Cl][Dy]([Cl])[Cl]
not listed: [13] | [14] | [15] | [16] | [17] | [18] | [19]
inactive: all other assays above

CC(=O)OC/C=C(C)/C=C/C=C(C)/C=C/C1=C(C)CCCC1(C)C
active: [1] 100 µM | [3] 1.23 µM | [4] 0.946 µM
inactive: [2] | [5] | [6] | [7] | [13] | [9] | [11] | [14] | [12]

FC(F)(F)c1ccc(Cl)c(Cl)c1
inactive: [1] | [2] | [3] | [4] | [5] | [6] | [7] | [9] | [11] | [12]

CCCCCCCCCOS(=O)(=O)O
inactive: [1] | [2] | [3] | [4] | [6] | [11] | [12]
active: [5] 20.1 µM

CCC(C)(C)C1CCC(OC)CC1 (configuration not stated)
inactive: [1] | [2] | [3] | [4] | [6] | [9] | [10] | [14] | [12]
active: [5] 58.7 µM

C=CC(=O)OCC(CO)(COC(=O)C=C)COC(=O)C=C
active: [1] 5.46 µM | [3] 54.2 µM | [4] 0.708 µM | [12] 180 µM
not listed: [5] | [7] | [8] | [9] | [18] | [19]
inactive: all other assays above

CC(=O)CCC=C(C)CCC=C(C)C
inactive: [1] | [2] | [3] | [5] | [6] | [11] | [17] | [14] | [12]
active: [4] 7.02 µM

Cc1cc(N)n(-c2ccccc2)n1
not listed: [5] | [7] | [8] | [10] | [11] | [13] | [18] | [19]
inactive: all other assays above

O=C(O)c1cccc(Cl)n1
inactive: [1] | [2] | [3] | [4] | [5] | [6] | [9] | [11] | [18] | [12]

C/C=C(\C)C(=O)OC/C=C(\C)CCC=C(C)C
active: [14] 20 µM
inactive: [1] | [2] | [3] | [4] | [5] | [6] | [19] | [11] | [17] | [12]
